Laboratory results published in the supplement of paper PMC12350171.
Where a name gives a salt, the structure may show the parent alone.

Columns and labels:
Details in all cases: 20 µM
[1] = test system: Salmonella enterica typhimurium; assay: growth AUC normalised to DMSO control (fraction of control); higher = less growth inhibition, active = hit call of the paper
Summary of the method: (§1)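 Hemin and NAD were added to the medium for Haemophilus parainfluenzae. All pathogens, after two anaerobic passages, were inoculated at a starting OD578 of 0.01 into pre-reduced mGAM plates with 20 μM compound and 1% DMSO under breathable seals, and OD578 was read hourly for 24 h in three biological replicates. AUC of each growth curve was obtained with the trapezoidal rule up to the exponential-to-stationary transition and normalised to DMSO controls from the same plate.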

Shigella flexneri = assay: as above
Summary of the method: as §1

Vibrio cholerae = assay: as above
Summary of the method: as §1

[2] = test system: Yersinia pseudotuberculosis; assay: as above
Summary of the method: as §1

P. vulgatus RND KO = assay: growth AUC normalised to DMSO control (median) (fraction of control); higher = less growth inhibition, active = hit call of the paper
Summary of the method: (§2)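 Strains were passaged twice overnight without oxygen, then grown in mGAM in 96-well plates with each approved-drug library compound at 20 μM and 1% DMSO, starting at OD578 0.01. OD578 was read hourly for 24 h inside an anaerobic incubator. Curves were truncated at entry into stationary phase, and the trapezoidal-rule area under the curve was normalised to same-plate vehicle wells. The value is the median across three biological replicates.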

P. vulgatus WT = assay: as above
Summary of the method: as §2

[3] = test system: S. enterica typhimurium WT; assay: as above
Summary of the method: as §2

[4] = test system: S. enterica typhimurium tolC KO; assay: as above
Summary of the method: as §2

Measured: growth AUC normalised to DMSO control
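For growth AUC normalised to DMSO control (median) in this document: active when median AUC fell below 0.1.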

CC(=O)CC(c1ccccc1)c1c(O)c2ccccc2oc1=O (stereo not given) [Warfarin]
inactive: [1] 0.999 | Shigella flexneri 0.996 | Vibrio cholerae 0.945 | [2] 0.999 | P. vulgatus RND KO 1 | P. vulgatus WT 1.03 | [3] 0.999 | [4] 0.988

O=C1CCc2cc(OCCCCc3nnnn3C3CCCCC3)ccc2N1 [Cilostazol]
inactive: [1] 0.985 | Shigella flexneri 0.971 | Vibrio cholerae 0.958 | [2] 0.989 | P. vulgatus RND KO 0.975 | P. vulgatus WT 0.98 | [3] 1 | [4] 0.851

O=C(NCCO[N+](=O)[O-])c1cccnc1 [Nicorandil]
inactive: [1] 0.995 | Shigella flexneri 0.99 | Vibrio cholerae 0.991 | [2] 0.999 | P. vulgatus RND KO 0.986 | P. vulgatus WT 0.996 | [3] 1.01 | [4] 1.01

CC1CNc2c(cccc2S(=O)(=O)N[C@@H](CCCNC(=N)N)C(=O)N2CC[C@@H](C)C[C@@H]2C(=O)O)C1 (stereo not given in full) [Argatroban]
inactive: [1] 1 | Shigella flexneri 1.03 | Vibrio cholerae 1 | [2] 1.02 | P. vulgatus RND KO 1.03 | P. vulgatus WT 1.06 | [3] 1.01 | [4] 0.996

Oc1c(Cl)cc(Cl)c(Cl)c1Cc1c(O)c(Cl)cc(Cl)c1Cl [Hexachlorophene]
active: Vibrio cholerae 0.0587 | [2] 0.411 | P. vulgatus RND KO 0.00764 | P. vulgatus WT 0.00869 | [4] 0.00738
inactive: [1] 0.941 | Shigella flexneri 1.04 | [3] 0.972

CNC(=C[N+](=O)[O-])NCCSCc1csc(CN(C)C)n1 [Nizatidine]
inactive: [1] 0.998 | Shigella flexneri 0.989 | Vibrio cholerae 0.997 | [2] 1 | P. vulgatus RND KO 1.03 | P. vulgatus WT 1.04 | [3] 1.02 | [4] 0.989

Cc1cnc(C(=O)O)c[n+]1[O-] [Acipimox]
inactive: [1] 0.983 | Shigella flexneri 1 | Vibrio cholerae 0.982 | [2] 0.969 | P. vulgatus RND KO 1 | P. vulgatus WT 0.994 | [3] 1.01 | [4] 0.992

CCN(CC)CC(=O)Nc1c(C)cccc1C [Lidocaine hydrochloride]
inactive: [1] 0.999 | Shigella flexneri 1.02 | Vibrio cholerae 1.01 | [2] 1 | P. vulgatus RND KO 1.02 | P. vulgatus WT 1.03 | [3] 0.963 | [4] 0.996

CCCNC(C)C(=O)Nc1ccccc1C (stereo not given) [Prilocaine hydrochloride]
inactive: [1] 0.987 | Shigella flexneri 1 | Vibrio cholerae 1 | [2] 0.998 | P. vulgatus RND KO 0.99 | P. vulgatus WT 1 | [3] 0.992 | [4] 0.993

NS(=O)(=O)c1cc(C2(O)NC(=O)c3ccccc32)ccc1Cl (stereo not given) [Chlorthalidone]
inactive: [1] 1 | Shigella flexneri 0.989 | Vibrio cholerae 0.995 | [2] 0.994 | P. vulgatus RND KO 1 | P. vulgatus WT 0.986 | [3] 1 | [4] 0.998

CC(=O)O[C@@]12CO[C@@H]1C[C@H](O)[C@@]1(C)C(=O)[C@H](O)C3=C(C)[C@@H](OC(=O)[C@H](O)[C@@H](NC(=O)OC(C)(C)C)c4ccccc4)C[C@@](O)([C@@H](OC(=O)c4ccccc4)[C@H]21)C3(C)C [Docetaxel]
inactive: [1] 0.995 | Shigella flexneri 0.982 | Vibrio cholerae 1.07 | [2] 1.04 | P. vulgatus RND KO 0.904 | P. vulgatus WT 0.92 | [3] 1 | [4] 1

C[N+](C)(CCOc1ccccc1)Cc1ccccc1.O=C([O-])c1cc2ccccc2cc1O [Bephenium hydroxynaphthoate]
inactive: [1] 1.05 | Shigella flexneri 1.04 | Vibrio cholerae 1.03 | [2] 1.03 | P. vulgatus RND KO 0.998 | P. vulgatus WT 0.991 | [3] 0.989 | [4] 0.977

CN1[C@@H]2CC[C@H]1C[C@@H](OC(=O)c1c[nH]c3ccccc13)C2 [Tropisetron hydrochloride]
inactive: [1] 1.01 | Shigella flexneri 0.997 | Vibrio cholerae 1.01 | [2] 1 | P. vulgatus RND KO 1.01 | P. vulgatus WT 1.02 | [3] 1.01 | [4] 1

CCOc1ccccc1OCC1CNCCO1 (stereo not given) [Viloxazine hydrochloride]
inactive: [1] 0.997 | Shigella flexneri 0.979 | Vibrio cholerae 0.987 | [2] 0.961 | P. vulgatus RND KO 1 | P. vulgatus WT 0.985 | [3] 0.99 | [4] 0.995

CCC(NC(C)C)C(O)c1ccc(O)c(O)c1 (stereo not given) [Isoetharine mesylate salt]
inactive: [1] 0.999 | Shigella flexneri 1 | Vibrio cholerae 0.995 | [2] 1 | P. vulgatus RND KO 0.994 | P. vulgatus WT 1.01 | [3] 0.999 | [4] 0.994

COc1cccc(N(C)C(=S)Oc2ccc3c(c2)CCCC3)n1 [Liranaftate]
inactive: [1] 1.02 | Shigella flexneri 1.03 | Vibrio cholerae 1.01 | [2] 1.01 | P. vulgatus RND KO 1.03 | P. vulgatus WT 1.07 | [3] 0.996 | [4] 0.909

CC(NCCc1ccc(O)cc1)C(O)c1ccc(O)cc1 (stereo not given) [Ritodrine hydrochloride]
inactive: [1] 1.01 | Shigella flexneri 1.02 | Vibrio cholerae 0.999 | [2] 1 | P. vulgatus RND KO 1 | P. vulgatus WT 1.01 | [3] 1 | [4] 0.997

CCN(CC)CCOC(=O)C(Cc1cccc2ccccc12)CC1CCCO1 (stereo not given) [Nafronyl oxalate]
inactive: [1] 0.985 | Shigella flexneri 0.977 | Vibrio cholerae 0.943 | [2] 0.992 | P. vulgatus RND KO 0.993 | P. vulgatus WT 0.989 | [3] 0.994 | [4] 0.959

CN1CCc2c(c3ccccc3n2Cc2ccccc2)C1 [Mebhydroline 1,5-naphtalenedisulfonate]
inactive: [1] 0.985 | Shigella flexneri 0.96 | Vibrio cholerae 0.922 | [2] 0.702 | P. vulgatus RND KO 0.948 | P. vulgatus WT 0.971 | [3] 0.979 | [4] 0.977

C[C@@H]1CN(c2c(F)c(N)c3c(=O)c(C(=O)O)cn(C4CC4)c3c2F)C[C@H](C)N1 [Sparfloxacin]
active: [1] 0.00775 | Shigella flexneri 0.047 | Vibrio cholerae 0.0469 | [2] 0.0357 | P. vulgatus RND KO 0.0205 | P. vulgatus WT 0.0159 | [3] 0.0129 | [4] 0.00501

O=C(CCCN1CCC(O)(c2ccc(Br)cc2)CC1)c1ccc(F)cc1 [Bromperidol]
inactive: [1] 1.02 | Shigella flexneri 0.984 | Vibrio cholerae 0.999 | [2] 0.997 | P. vulgatus RND KO 0.999 | P. vulgatus WT 1.01 | [3] 0.998 | [4] 0.974

CN(C)CC/C=C1\c2ccccc2CSc2ccccc21 [Dosulepin hydrochloride]
inactive: [1] 0.992 | Shigella flexneri 0.995 | Vibrio cholerae 0.952 | [2] 0.998 | P. vulgatus RND KO 1.03 | P. vulgatus WT 1.02 | [3] 0.996 | [4] 0.942

CN(C)CCC(c1ccc(Br)cc1)c1ccccn1 (stereo not given) [Brompheniramine maleate]
inactive: [1] 0.99 | Shigella flexneri 1 | Vibrio cholerae 1.02 | [2] 1 | P. vulgatus RND KO 0.994 | P. vulgatus WT 0.995 | [3] 0.977 | [4] 0.856

CN1CCC(OC(c2ccccc2)c2ccccc2)CC1 [Diphenylpyraline hydrochloride]
inactive: [1] 0.988 | Shigella flexneri 0.996 | Vibrio cholerae 0.962 | [2] 0.987 | P. vulgatus RND KO 0.994 | P. vulgatus WT 1 | [3] 0.987 | [4] 0.983

CC(=O)OCC(=O)[C@@]1(O)CC[C@H]2[C@@H]3CCC4=CC(=O)CC[C@]4(C)[C@H]3[C@@H](O)C[C@@]21C [Cortisol acetate]
inactive: [1] 1.03 | Shigella flexneri 0.997 | Vibrio cholerae 1 | [2] 1 | P. vulgatus RND KO 1 | P. vulgatus WT 1.03 | [3] 1.01 | [4] 1

CC(C)NCC(O)c1cc(O)cc(O)c1 (stereo not given) [Metaproterenol sulfate]
inactive: [1] 0.995 | Shigella flexneri 0.967 | Vibrio cholerae 0.998 | [2] 0.988 | P. vulgatus RND KO 0.986 | P. vulgatus WT 1 | [3] 1.01 | [4] 0.997

CN(C)CCN(Cc1cccs1)c1ccccn1 [Methapyrilene hydrochloride]
inactive: [1] 0.977 | Shigella flexneri 0.972 | Vibrio cholerae 0.995 | [2] 0.994 | P. vulgatus RND KO 1.01 | P. vulgatus WT 0.995 | [3] 1 | [4] 0.985

CCCCC(O)c1ccccc1 (stereo not given) [Fenipentol]
inactive: [1] 0.997 | Shigella flexneri 0.986 | Vibrio cholerae 1.01 | [2] 0.995 | P. vulgatus RND KO 1 | P. vulgatus WT 0.988 | [3] 1 | [4] 1

NS(=O)(=O)c1cc(Cl)c(Cl)c(S(N)(=O)=O)c1 [Dichlorphenamide]
inactive: [1] 1.01 | Shigella flexneri 1.06 | Vibrio cholerae 1.07 | [2] 1.02 | P. vulgatus RND KO 1.05 | P. vulgatus WT 1.04 | [3] 0.995 | [4] 1.01

Cc1ccc(Cl)c(Nc2ccccc2C(=O)O)c1Cl [Meclofenamic acid sodium salt monohydrate]
inactive: [1] 1 | Shigella flexneri 0.954 | Vibrio cholerae 0.891 | [2] 0.981 | P. vulgatus RND KO 0.859 | P. vulgatus WT 0.903 | [3] 1.01 | [4] 1.01
